Screening data from PubChem.
BoNT-A LC inh2 – inhibitors of Botulinum neurotoxin A light chain protease; AID 588499; multiplex microsphere protease substrate cleavage, flow cytometry; 0.17% of 360,000 active; inhibition, % at 10 µM
BoNT F protease – BoNT F light chain protease inhibition; Multiplex microsphere protease cleavage assay, flow cytometry; inhibition, % at 10 µM; 0.22% of 360,000 active; AID 588497; in the data active = inhibition above about 35%, passing the limit was not always enough; inconclusive = no clear call, values can overlap the other calls
Bead autofluor – flagged as autofluorescent in microsphere protease counterscreen. fluorescence intensity (concentration not given with the values). 3.1% of 360,000 active. compound autofluorescence counterscreen, microsphere flow cytometry; hits give high values. AID 624483; in the data active = fluorescence intensity above about 16000; inconclusive = no clear call, values can overlap the other calls
MazF activator – activators of E. coli MazEF toxin-antitoxin RNase | FAM/BHQ RNA-DNA oligo cleavage fluorescence, 5 h | activation, % at 20 µM | 0.32% of 350,000 active; in the data active = activation above about 50%
Anthrax LF inh2 – blocks Bacillus anthracis lethal factor protease. P15917. inhibition, % at 10 µM. 0.12% of 360,000 active. multiplex microsphere protease cleavage assay, LF
Target sequence (P15917 whole entry, looked up): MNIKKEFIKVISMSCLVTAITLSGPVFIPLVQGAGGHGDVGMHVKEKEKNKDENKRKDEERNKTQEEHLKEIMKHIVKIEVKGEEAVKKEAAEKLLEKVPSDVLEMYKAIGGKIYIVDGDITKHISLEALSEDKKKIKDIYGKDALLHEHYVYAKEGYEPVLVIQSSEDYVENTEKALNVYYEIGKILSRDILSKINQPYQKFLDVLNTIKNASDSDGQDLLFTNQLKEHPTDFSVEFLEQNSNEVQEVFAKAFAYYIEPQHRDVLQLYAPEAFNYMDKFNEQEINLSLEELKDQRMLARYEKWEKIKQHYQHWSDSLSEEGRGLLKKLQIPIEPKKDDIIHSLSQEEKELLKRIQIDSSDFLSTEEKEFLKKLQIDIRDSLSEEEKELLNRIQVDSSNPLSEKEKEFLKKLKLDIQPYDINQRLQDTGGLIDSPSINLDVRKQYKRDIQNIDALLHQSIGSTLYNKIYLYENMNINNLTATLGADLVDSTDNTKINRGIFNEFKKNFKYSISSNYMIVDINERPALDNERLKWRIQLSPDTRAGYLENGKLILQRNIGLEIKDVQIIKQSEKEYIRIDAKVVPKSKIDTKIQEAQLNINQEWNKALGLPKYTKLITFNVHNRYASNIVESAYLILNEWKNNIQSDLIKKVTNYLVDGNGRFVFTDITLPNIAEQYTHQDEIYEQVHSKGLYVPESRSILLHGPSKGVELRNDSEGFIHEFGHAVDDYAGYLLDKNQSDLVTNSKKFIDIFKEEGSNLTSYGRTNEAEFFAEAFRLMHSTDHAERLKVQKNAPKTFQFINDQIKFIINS
Each line names hits and unclear results; the compound was inactive in the other large screens; ! = a repeat was not active. This is a sample that favours compounds with a hit; in the whole collection about 3.7% have one here. Rule as the data show it, unless noted: active = inhibition above about 30%; inconclusive = no clear call, values can overlap the other calls; inactive = below that.

CC(C)Cc1nnc(NC(=O)c2cc(-c3ccncc3)nc3ccccc23)s1	none
Cc1noc(C)c1C(=O)Nc1sc2c(c1C(N)=O)CCCCC2	Bead autofluor 22480
Cc1scc(C(=O)NCc2ccco2)c1-c1ccccc1	Bead autofluor 20412
CCn1c(SCC(=O)Nc2cccc(OC)c2)nnc1-c1ccc(Cl)cc1	BoNT-A LC inh2 inconclusive, Bead autofluor 21821
Cc1cc(C)c(NC(=O)CN2CCN3CCCC3C2)c(C)c1 (centres undefined)	Bead autofluor 21570!
Cc1cc(C(=O)N2CCN(c3ccccc3Cl)CC2)c(C)o1	none
COCCCNC(=O)[C@@H](Cc1ccccc1)NC(=O)CC[C@H]1O[C@@H](n2ccc(=O)[nH]c2=O)[C@H](O)[C@@H]1O	none (no result: MazF activator)
Cc1ccc(F)cc1C(=O)N1CCCC1(C)C(=O)NCC(C)C (centres undefined)	none (no result: MazF activator)
CCN1CCN(c2nc3ccccc3s2)CC1	BoNT-A LC inh2 inconclusive, Bead autofluor 20785
CNc1ccc(Br)cc(C(=O)/C=C/c2cccc(OC)c2)c1=O	Bead autofluor 17911
Cc1cc(NC(=O)c2cc(-c3ccccc3)on2)n(-c2ccccc2)n1	none
COc1ccc(C(=O)NCc2nnc(SCC(=O)NCCc3ccccc3)o2)cc1	none
Cc1nn(-c2ccccc2C(=O)O)c(=O)c2ccccc12	Bead autofluor 22783
COc1ccc(CCN2CC(C(=O)NCCN3CCCC3=O)CCC2=O)cc1 (centres undefined)	none
CCCCn1c(O)c(C(C)=Nc2cccc(C(=O)O)c2)c(=O)[nH]c1=O	BoNT-A LC inh2 inconclusive, Bead autofluor 21668
CCOc1ccccc1N1CCN(CC(=O)Nc2cc(C)on2)CC1	none
Cn1c(=O)oc2cc(S(=O)(=O)NCCC(=O)N3CC=C(c4ccccc4)CC3)ccc21	Bead autofluor 23639
O=C(C[C@@H]1C/C=C\C[C@@H](Cc2ccc(F)cc2)C(=O)OC[C@H]2CCCN2C1=O)NCCO	none
CCn1c(NC(=O)c2ccc(C)cc2)c2ccccc2nc1=O	none
O=C(COc1ccc(Cl)cc1Cl)Nc1ccc(CN2CCOCC2)cc1	none
COc1cccc(-c2nnc(SCC(=O)N(C(C)C)C(C)C)o2)c1	BoNT-A LC inh2 inconclusive, Bead autofluor 24162
Cc1oc2c(cc(NS(=O)(=O)c3ccc4c5c(cccc35)C(=O)N4)c3ccccc32)c1C(=O)OC(C)C	Bead autofluor 19667
Cc1nc(-c2c(C(F)(F)F)noc2-c2ccc(O)cc2O)cs1	BoNT-A LC inh2 inconclusive, Bead autofluor 17928
COc1ccc(C(=O)Nn2c(SCC(=O)NC3CCCC3)nc3ccccc3c2=O)cc1	Bead autofluor 21985
COc1cc(/C=N/Nc2nn3cnnc3c3ccccc23)ccc1O	BoNT-A LC inh2 inconclusive, Bead autofluor 21210
O=C(C1CCC1)N1CCN(Cc2ccccc2)CC1	none
Cc1nc2c(C(=O)NCc3ccc4c(c3)OCO4)cnn2c(C)c1Cc1ccc(F)cc1Cl	none
CC(=O)c1cc2c(cc1NS(=O)(=O)c1ccc(C)cc1)OCO2	Bead autofluor 20111
COCCN(C(=O)COC(=O)c1cc2ccccc2cc1OC)c1c(N)n(Cc2ccccc2)c(=O)[nH]c1=O	BoNT-A LC inh2 inconclusive, Bead autofluor inconclusive
CCOc1ccc2nc(NC(=S)NCc3ccccc3)sc2c1	Bead autofluor 20242
O=C1NC(=O)N2CCSC2(Cc2ccccc2)N1 (centres undefined)	none
COCCNC(=O)CSc1nc2ccccc2c(=O)n1-c1cccc(OC)c1	Bead autofluor 21564
CCOC(=O)C1=C(N)OC2=C(C(=O)CCC2)C12C(=O)N1c3c(ccc(C)c32)C(C)=CC1(C)C (centres undefined)	none
C=CCc1cccc(CNc2nc3ccccc3n2C(C)C)c1O	BoNT-A LC inh2 inconclusive, Bead autofluor 23489
CCCC1CCC(C2=N/C(=C\c3ccc(OC)c(OC)c3)C(=O)O2)CC1 (centres undefined)	Bead autofluor 22779
O=C(CNS(=O)(=O)c1ccc(F)cc1)Nc1ccc(C(F)(F)F)cc1	Bead autofluor 16544
C=CCOc1ccc(CN(C)C(=O)c2ccc(CNS(=O)(=O)c3ccc(C)c(C)c3)cc2)cc1	none
COc1ccccc1-n1c([S-])c(C(=O)Nc2ccccc2C(F)(F)F)[n+]2ccc(C(=O)NCCO)cc12	BoNT-A LC inh2 36.5
CCOC(=O)C1=C(C)NC(=O)NC1c1ccco1 (centres undefined)	Bead autofluor 23226
COc1ccc(C2C(C#N)=C(N)Oc3cc(O)ccc32)cc1Cl (centres undefined)	BoNT F protease 35.3
Cc1ccc2[nH]c3c(=O)n(CCCN4CCN(C)CC4)cnc3c2c1	Bead autofluor 23434
COc1cccc(/C=N/Nc2ncnc3scc(-c4ccccc4)c23)c1OC	Bead autofluor 21674
C/C(CC(=O)Nc1ccc2c(c1)OCO2)=N\NC(=O)c1ccc(N)cc1	none
O=C(COC(=O)c1ccc(C(F)(F)F)cc1)NC(=O)NC1CCCC1	none
CCCC(=O)C1=C(O)C(C(=O)OC)C(C)(C)CC1=Nc1ccc(N)cc1 (centres undefined)	Bead autofluor 21083
CCCc1cc(=O)[nH]c(SCc2ccccc2Cl)n1	Bead autofluor 20635
Cc1ccc(S(=O)(=O)N2CCCC2C(=O)N(C)Cc2cccs2)cc1 (centres undefined)	BoNT-A LC inh2 inconclusive, Bead autofluor 19722
CC(C)c1ccccc1NC(=O)c1cnccn1	BoNT-A LC inh2 inconclusive, Bead autofluor 25411
CC(C)c1ccc(NS(=O)(=O)c2ccc(N3C(=O)CCC3=O)cc2)cc1	none
Cc1ccc(CNCC(O)(c2ccccc2)c2ccc(F)cc2)cc1 (centres undefined)	none
Cc1ccc(CC(=O)NCCN2CCOCC2)cc1	BoNT F protease 35.8
Cc1ccc(C(=O)/C=C/c2ccc(-c3ccc(C)cc3)o2)cc1	BoNT-A LC inh2 41
O=C1C=C(c2ccc(CO)cc2)C[C@@H](c2ccc(F)cc2)C1	none
CCc1nc2c(OCc3ccc(Cl)cc3)cccn2c1N(C)C(=O)c1ccc2c(c1)OCO2	none (no result: MazF activator)
c1ccc2c(C3OCC4(CCCCC4)CO3)cccc2c1	none
NC(=O)C1CCN(c2ccc(C(F)(F)F)cc2[N+](=O)[O-])CC1	Bead autofluor 21870
Cc1ccc(NC(=O)COc2ccccc2CNC(C)(C)CC(C)(C)C)cc1	Bead autofluor 16482
O=C(CCC1CC(=O)Nc2ccccc21)NCc1ccc(F)cc1 (centres undefined)	Bead autofluor 18975
Cc1cccn2c(=O)c3cc(C(N)=S)c(=N)n(CCCOC(C)C)c3nc12	BoNT-A LC inh2 41
COc1cc(N2CCOCC2)ncn1	BoNT-A LC inh2 inconclusive, Bead autofluor 23005
Nc1ccn(CC(=O)N[C@H](CO)Cc2c[nH]c3ccccc23)c(=O)n1	none
Cc1nn(Cc2ccccc2)c(Cl)c1C(=O)NCc1ccc(C)n1C	BoNT-A LC inh2 inconclusive, Bead autofluor 19508
Cc1ccc(NC(=O)Cc2noc3ccccc23)cc1	none
CCOc1cc(N(CC)CC)ccc1/C=C(/C#N)c1nc2ccccc2[nH]1	BoNT F protease 42, MazF activator 132
O=C(CCc1nc(-c2ccc(Cl)cc2)no1)NCc1ccccc1CN1CCOCC1	none
